Test results from PubChem BioAssay (NCI).
About 79,000 compounds went through this panel and 15% of them were active in at least one assay; those are over-represented in the sample as a whole. A number with no mark means an inactive call. The source made the active and inactive calls. No stated cut-off is given here; in the data, active means growth inhibition above about 70%; inactive means the rest.

experiment: NCI Yeast Anticancer Drug Screen. Data for the bub3 strain (AID 167); details: S. cerevisiae bub3 mutant strain, at 50.0 µM, hits give high values
In short: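 Whole-cell yeast assay. The mutant strain was incubated with compounds, and growth inhibition was determined by comparison with vehicle-treated cells.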

Row | SMILES | growth inhibition
1 | O=C(/C=C/c1cccc(Cl)c1)c1ccccc1 | 95.2% (active)
2 | COc1cccc(N2C(=O)C3CC(CC(C)(C)C)c4c([nH]c5ccccc45)C3C2=O)c1 (stereo not given) | 63.4%
3 | O=C1c2ccccc2NC(=O)C2C1C(c1ccccc1)CC2(O)c1ccccc1 (stereo not given) | 69.5%
4 | CCOC(=O)C1SC(=Nc2ccc(Cl)cc2)N=C1C (stereo not given) | 88.8% (active)
5 | COC(=O)c1nc(=S)[nH]c(C(=O)OC)c1C(=O)c1ccccn1 | 82.8% (active)
6 | Cn1c2c(c3ccccc31)CCN1C[C@@H]3CCCC[C@H]3C[C@@H]21 | 62.5%
7 | CCCCCCCCCCCC1=NCCN1CCNCCCC | 98.4% (active)
8 | CN=C(N)N/N=C(\C)c1ccc2c(c1)Cc1cc(/C(C)=N/NC(N)=NC)ccc1-2 | 86.1% (active)
9 | O=C(Nc1ccccc1)OCCc1ccc(Br)cc1 | 6.1%
10 | CN(C)CC/C(=N\Nc1ccc(Cl)cc1)c1ccccc1 | 99.6% (active)
11 | O=C1Nc2ccccc2/C1=N\N=c1/scc(-c2ccccc2)n1-c1ccccc1 | 51.7%
12 | CC(C)(C)C(=O)CC(=O)C(F)(F)C(F)(F)C(F)(F)F.CC(C)(C)C(=O)CC(=O)C(F)(F)C(F)(F)C(F)(F)F.CC(C)(C)C(=O)CC(=O)C(F)(F)C(F)(F)C(F)(F)F.[Fe] | -1.15%
13 | COc1cc(N=Nc2cccc(S(N)(=O)=O)c2)c2ccccc2c1N | 94.4% (active)
14 | O=C(/C=C/C(=O)OCCCl)OCCCl | 71.2% (active)
15 | CCc1ccccc1NC(=O)C1=C(C)NC(C)=C(C(=O)Nc2c(CC)cccc2CC)C1c1ccc2c(c1)OCO2 (stereo not given) | 90.3% (active)
